What all share (assay): qHTS profiling for inhibitors of Plasmodium falciparum proliferation (AID 504749); further: nearly all actives have a fitted effect of over 60% in size
What all share (details): P. falciparum in erythrocytes, SYBR Green DNA, 72 h; series mostly up to 28.7 µM

The subject of assay [1] is DIV17. Put shortly: (§1)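 Quantitative HTS: compounds pinned into medium, infected erythrocytes added (0.3% parasitemia, 2.5% hematocrit), 72 h culture at 37 C under 5% CO2. Saponin/Triton lysis with SYBR Green I, overnight RT, then fluorescence read.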
Assay [2] has as its system DIV30. A digest of the protocol: as §1
The test system of assay [3] is Dd2. Put shortly: as §1
Assay [4] relates to ECU. Put shortly:
as §1

The test system of assay [5] is FAB9. Put shortly:
as §1

Assay [6] deals with GB4. A digest of the protocol:
as §1

For assay [7], the system named is HB3. Put shortly:
as §1

For assay [8], the system named is ICS. Put shortly:
as §1

Assay [9] concerns JCK. Put shortly: as §1
Assay [10] has as its system N140. A digest of the protocol:
as §1

The test system of assay [11] is P93_24. A digest of the protocol:
as §1

The subject of assay [12] is P94_40. Put shortly:
as §1

Assay [13] deals with PAD. A digest of the protocol:
as §1

Assay [14] relates to PC15. A digest of the protocol:
as §1

Assay [15] deals with PC26. A digest of the protocol:
as §1

Assay [16] relates to PC49. Put shortly:
as §1

Assay [17] concerns SC27B. A digest of the protocol:
as §1

For assay [18], the system named is TAB109. Put shortly:
as §1

In assay [19] the test system is TAB113. A digest of the protocol: as §1
Assay [20] has as its system TAB165. A digest of the protocol: as §1

Inconclusive results are not listed. Calls of active or inactive are those of the source. The call rests on the fitted dose curve; in most records, active means well fitted inhibition curve with a large enough effect; inconclusive means small, poorly fitted or top-dose-only effect; inactive means flat fitted curve, though single readings scatter.
Potency means the concentration at half of the fitted maximal effect.

For the compound `O=C(O)c1nc(=O)[nH]c(=O)[nH]1`, the Potency entry in assay [1], in [2], in [3], in assay [4], in [6] and in assay [7] was “inactive” throughout. Moreover, the Potency entry in assay [8], in [10], in [11], in [12], in assay [13] and in [15] was “inactive” in each case. The Potency entry in assay [17], in assay [18], in [19] and in assay [20] was “inactive” each time. Further, the result in [5], in assay [9], in assay [14] and in assay [16] was inactive.
On to `Clc1ccc(COC(Cn2ccnc2)c2ccc(Cl)cc2Cl)c(Cl)c1` (stereo not drawn), for which the Potency in assay [1] was 3.61 µM (active); in assay [2] it was 5.73 µM (active); in assay [4], 1.26 µM (active); in assay [6] it was 5.1 µM (active); in [7], 3.55 µM (active); in assay [8] it was 1 µM (active). Further, the Potency was 2.24 µM (active) in assay [10]; 1.41 µM (active) in [11]; 2.82 µM (active) in [12]; 3.55 µM (active) in assay [13]; 2.56 µM (active) in [15]; 2.82 µM (active) in assay [17]. The Potency in [18] is 3.98 µM (active); in assay [19], 3.16 µM (active); in assay [20], 1 µM (active). Besides, the compound was called inactive in assay [16].
For the compound `CN1CC(=O)N2C(Cc3c([nH]c4ccccc34)[C@H]2c2ccc3c(c2)OCO3)C1=O` (stereo partly drawn), the Potency entry in [2], in assay [3], in [4], in [6], in assay [7] and in assay [10] was “inactive” each time. Moreover, the Potency result in assay [12], in [13], in assay [15], in [17], in [18] and in assay [19] was “inactive” each time. In assay [20], the Potency result was “inactive”. For the same compound, the result in assay [5], in assay [9], in assay [14] and in assay [16] was inactive.
In the case of `O=C1C(CCC(O)c2ccc(F)cc2)C(c2ccc(O)cc2)N1c1ccc(F)cc1` (stereo not drawn), the Potency result in assay [1], in assay [2], in [3], in assay [4], in assay [6] and in assay [7] was “inactive” throughout. Moreover, the Potency entry in [8], in assay [10], in assay [11], in [12], in assay [13] and in [15] was “inactive” each time. Also, the Potency result in assay [17], in [18], in assay [19] and in [20] was “inactive” in each case. For the same compound, the outcome in assay [5], in assay [9], in assay [14] and in assay [16] was inactive.
For `Cc1cc2nc3c(=O)[nH]c(=O)nc-3n(CC(O)C(O)C(O)CO)c2cc1C` (stereo not drawn), the Potency entry in [2], in assay [3], in assay [4], in assay [7], in assay [8] and in assay [10] was “inactive” each time. The Potency result in assay [11], in [12], in [13], in [15], in assay [17] and in [18] was “inactive” in each case. In addition, the Potency entry in assay [19] and in assay [20] was “inactive” throughout. Moreover, the call in assay [5], in [9], in [14] and in assay [16] was inactive.
Take `CS(=O)(=O)c1ccc(C2=C(c3ccccc3)C(=O)OC2)cc1`: the Potency result in [1], in assay [2], in [3], in assay [4], in assay [6] and in assay [7] was “inactive” each time. In addition, the Potency result in [8], in assay [10], in [11], in assay [12], in assay [13] and in [15] was “inactive” throughout. In addition, the Potency entry in assay [17], in assay [18], in assay [19] and in assay [20] was “inactive” each time. Further, the compound was classed as inactive in assay [5], in [9], in assay [14] and in [16].
Regarding `NS(=O)(=O)c1cc(Cl)c(Cl)c(S(N)(=O)=O)c1`, the Potency result in assay [1], in [2], in assay [3], in [4], in assay [6] and in [7] was “inactive” in each case. Besides, the Potency entry in assay [8], in [10], in assay [11], in assay [12], in assay [13] and in assay [15] was “inactive” in each case. The Potency result in assay [17], in assay [18], in [19] and in assay [20] was “inactive” each time. Also, the compound was called inactive in assay [5], in assay [9], in assay [14] and in assay [16].
Turning to `C=C1c2cccc(O)c2C(O)=C2C(=O)[C@@]3(O)C(O)=C(C(N)=O)C(=O)[C@@H](N(C)C)[C@@H]3[C@@H](O)[C@H]12`, the Potency result in [1], in assay [2], in assay [4], in assay [6], in assay [10] and in [12] was “inactive” each time. Further, the Potency result in [13], in assay [15], in assay [17], in [18] and in assay [19] was “inactive” each time. In addition, the Potency in assay [3] was 1.78 µM (active). Besides, the outcome in assay [5], in assay [9], in [14] and in assay [16] was inactive.
With `CN1CCN2c3ncccc3Cc3ccccc3C2C1` (stereo not drawn), the Potency entry in assay [2], in assay [4], in assay [7], in [12], in assay [17] and in assay [18] was “inactive” each time. Moreover, the Potency result in assay [19] and in assay [20] was “inactive” throughout. Besides, the compound was classed as inactive in [5], in assay [9], in assay [14] and in [16]. For the same compound, in assay [8], the Potency was 11.2 µM (active).
Consider `N#Cc1c(N(CC(=O)O)CC(=O)O)sc(C(=O)O)c1CC(=O)O`, for which the Potency entry in [1], in assay [2], in assay [3], in [4], in assay [6] and in [7] was “inactive” each time. The Potency entry in assay [8], in [10], in [11], in [12], in assay [13] and in [15] was “inactive” throughout. The Potency entry in assay [17], in [18], in assay [19] and in assay [20] was “inactive” throughout. Moreover, the compound was called inactive in [5], in assay [9], in [14] and in assay [16].
`Fc1ccc(C(c2ccc(F)cc2)N2CCN(CC=Cc3ccccc3)CC2)cc1`: the Potency in assay [1] was 13.5 µM (active); in assay [2] it was 16.9 µM (active); in [6], 16.9 µM (active).
Consider `COc1ccnc(CS(=O)c2nc3ccc(OC(F)F)cc3[nH]2)c1OC` (stereo not drawn), for which the Potency entry in assay [1], in assay [3], in assay [4], in assay [6], in [7] and in [8] was “inactive” each time. Also, the Potency entry in assay [10], in [11], in [12], in assay [13], in [17] and in [18] was “inactive” each time. Also, the Potency result in [19] and in assay [20] was “inactive” in each case. The compound was called inactive in assay [5], in assay [9], in assay [14] and in assay [16].
`COc1cc2c(cc1OC)CC(=O)N(CCCN(C)C[C@H]1Cc3cc(OC)c(OC)cc31)CC2`: the Potency result in [3], in assay [4], in assay [6], in assay [7], in assay [10] and in assay [11] was “inactive” in each case. Moreover, the Potency entry in assay [12], in assay [13], in assay [15], in assay [17], in assay [18] and in [19] was “inactive” throughout. Moreover, the Potency result in assay [20] is “inactive”. The result in [5], in [9], in [14] and in [16] was inactive.
Regarding `COc1c(C)c2c(c(O)c1CC=C(C)CCC(=O)OCCN1CCOCC1)C(=O)OC2`, the Potency in assay [1] was 15.1 µM (active); in assay [2] it was 12 µM (active); in assay [3], 11.2 µM (active); in assay [4], 10 µM (active); in assay [6] it was 6.75 µM (active); in [8], 7.94 µM (active). Moreover, the Potency was 8.91 µM (active) in assay [10]; 7.08 µM (active) in assay [11]; 7.94 µM (active) in assay [12]; 11.2 µM (active) in assay [13]; 5.01 µM (active) in assay [17]; 7.08 µM (active) in assay [18]. The Potency in assay [19] and in assay [20] was 5.01 µM (active) in each case. Besides, the outcome in [5], in assay [14] and in [16] was inactive.
Take `CC(C)CN(C[C@@H](O)[C@H](Cc1ccccc1)NC(=O)O[C@H]1CO[C@H]2OCC[C@H]21)S(=O)(=O)c1ccc(N)cc1`: the Potency result in assay [3], in assay [4], in assay [6], in assay [7], in assay [11] and in assay [12] was “inactive” throughout. The Potency entry in assay [15], in assay [17], in assay [18], in [19] and in [20] was “inactive” throughout. For the same compound, the compound was called inactive in assay [5], in assay [9], in assay [14] and in assay [16].
For `N#CC(c1ccc(Cl)cc1)c1c(Cl)cc(-n2ncc(=O)[nH]c2=O)cc1Cl` (stereo not drawn), the Potency result in [2], in assay [3], in assay [4], in [6], in assay [7] and in [10] was “inactive” in each case. Further, the Potency entry in [11], in [12], in assay [13], in assay [15], in assay [17] and in assay [18] was “inactive” in each case. In addition, the Potency result in [19] and in assay [20] was “inactive” throughout. For the same compound, the result in assay [5], in assay [9], in assay [14] and in assay [16] was inactive.
